High-throughput results deposited in PubChem by Broad Institute.
A selection: hits, their analogues and other compounds. The true share with any hit is near 2.1%.
Env fusion inh = inhibitors of HIV-1 Env-driven cell-cell fusion, primary screen, HeLa-JRFL effector, CEM21 target cells, luciferase; actives 1.1% (n = 360,000); inhibition, % at 12.3 µM; AID 651610, 2012;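 active means mean replicate inhibition score of at least 50 and every replicate individually at or above 50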;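 further: 0% = plate neutral controls and 100% = maraviroc near 300 nM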
NSD2 inh = NSD2 histone methyltransferase inhibitors, primary screen, biochemical, AlphaScreen, single concentration, set 2 | Histone-lysine N-methyltransferase NSD2 (Homo sapiens), O96028 | inhibition, % at 12.5 µM | actives 0.54% (n = 310,000) | NSD2 peptide methylation, 120 min; in the data active means inhibition above about 50%
MLL AF4-AF9 inh = inhibitors of AF4 peptide binding to AF9, primary screen, biochemical, AlphaScreen, biotin-AF4 peptide, FLAG-AF9, single point; inhibition, % at 10 µM; actives 0.47% (n = 350,000); AID 651704, 2012;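 active means every replicate reaching a set inhibition limit, whatever the replicate mean, cut at about 25% in these data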;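 further: 0% = plate neutral control median and 100% = total signal loss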
INS-1E GSIS act = GLuc luminescence reporter in INS-1E cells, primary screen for activators of glucose-dependent secretion of insulin; INS-1E GLuc reporter insulin secretion, 2-3 h; activation, % at 16.6 µM; actives 0.61% (n = 370,000); AID 743287, 2014;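 active means lowest replicate activation of at least 40%, so every replicate reaches that level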;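 further: 0% = median of neutral control wells and 100% = median of IBMX positive control wells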
PGC1a acetyl inh = inhibitors of PGC1a acetylation signal, primary screen, cell-based, U2OS, AlphaScreen, inhibitor mode; AlphaScreen anti-acetyl-lysine; with virally co-expressed GCN5 acetyltransferase; inhibition, % at 15.6 µM; actives 0.17% (n = 350,000); AID 651687, 2012;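 active means every replicate shows inhibition of at least 40%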;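 further: 0% = neutral control wells and 100% = positive control wells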
* = called active by the depositor; . = no result shown; [ ] = dose if it differs, or a comment.

SMILES | Env fusion inh | NSD2 inh | MLL AF4-AF9 inh | INS-1E GSIS act | PGC1a acetyl inh
CCOc1cc(CNS(=O)(=O)c2cn(C)cn2)cc(OCC)c1OCC | 11 | -1 | 0 | -2 | 7
C[C@@H]1CCCCO[C@@H](CN(C)Cc2ccc3c(c2)OCO3)[C@@H](C)CN([C@@H](C)CO)C(=O)c2cc(NC(=O)Nc3ccc4c(c3)OCO4)ccc2O1 | -8[16.7 µM] | . | 12 | -37 | -11
CC(C)COc1ccc(Br)cc1CNC(C)(C)C | 14 | -5 | 1 | 51* | .
COCCNc1nc(N)c([N+](=O)[O-])c(NCC2CCCO2)n1 (stereo not given) | -68 | 1 | . | 54* | .
CCn1cc(C(=O)NC2CCCc3c2cnn3-c2cccc(C)c2C)cn1 (stereo not given) | 57* | . | -2 | -23 | .
NS(=O)(=O)c1ccc(CCNc2ncnc3sccc23)cc1 | 49* | -2 | . | . | 12
Oc1ccc(-c2nc3c4c(ncn3n2)-c2ccccc2CC42CCCC2)cc1 | . | -2 | . | 190* | .
CCC(=O)NC(c1ccc(OC)cc1)c1c(O)ccc2ccccc12 (stereo not given) | 9 | -2 | -3 | -15 | -6
CCN1CCN(c2ccc(S(=O)(=O)N(CC)CC)cc2[N+](=O)[O-])CC1 | . | 22 | . | 20 | .
Cc1cnn2c(C3CC3)ccnc12 | -3 | 8 | -2 | 3 | 15
COc1ccc2c3c(n(C)c2c1)[C@H](CO)NCC31CN(Cc2ccc(-c3ccccn3)cc2)C1 | . | . | 47* | 21 | -39
O=C(Cc1ccccc1)N[C@@H]1C=C[C@@H](CC(=O)N2CCCCC2)O[C@@H]1CO | 14[16.7 µM] | . | -13 | -11 | 2
CC[C@@]12C(=O)N(c3cccc(C)c3)C(=O)N1[C@H](c1ccc(OC)cc1)[C@@H]1C(=O)N(C(C)(C)C)C(=O)[C@@H]12 | . | . | . | . | 13
COc1cccc(Nc2nc(-c3sc(NC(=O)c4ccco4)nc3C)cs2)c1 | 66* | . | 5 | -6 | .
COc1cc(/C=N/N(C)S(=O)(=O)c2ccc(C)cc2)cc([N+](=O)[O-])c1O | 2 | 9 | 31* | 11 | 2
Cc1cc(C)nc(Nc2nc(C(N)CCc3ccccc3)cs2)n1 (stereo not given) | 74* | 8 | 9 | -13 | -6
O=C(C[C@@H]1C[C@@H]2c3cc(NC(=O)C4CCOCC4)ccc3O[C@@H]2[C@H](CO)O1)NCc1ccc(Cl)cc1 | -7[16.7 µM] | . | -2 | 5 | 12
Cc1nc2sccn2c1-c1csc(NCc2ccccc2)n1 | 95* | 0 | . | . | -22
CC(C)Cn1c(SCC(=O)NC2CC2)nc2ccccc21 | 95* | . | -5 | . | -6
O=C(CSc1c[nH]c2ccccc12)NC1CCCC1 | 15 | -5 | 0 | 29 | .
COc1ccc(C(=O)NCC(=O)OCC(=O)NC(=O)NC2CCCCC2)cc1OC | . | 6 | . | . | -9
Oc1c(CNc2ccccc2)cc(COCc2ccccc2)c2cccnc12 | -4 | . | 68* | -7 | 16
Cc1cccc2cc3c(N)c(C#N)sc3nc12 | 91* | -5 | . | . | 4
CCOc1ccc(CCNS(=O)(=O)c2cn(C)cn2)cc1OCC | -16 | 3 | 0 | 60* | 5
CC(C)C[C@@H](CN(N=O)[C@@H](Cc1ccccc1)CN(C)N=O)N(CCc1ccccc1)N=O | 22 | . | 8 | 3 | 6
Cc1cccc(-c2noc(CCCC(=O)Nc3cccnc3)n2)c1 | 13 | 0 | . | . | -6
CC(C)NC(=O)N(C)C[C@H]1OCCCC[C@@H](C)Oc2ccc(NS(=O)(=O)c3ccc(Cl)cc3)cc2C(=O)N([C@@H](C)CO)C[C@H]1C | -67[16.7 µM] | . | 0 | -13 | -5
